High-throughput results deposited in PubChem BioAssay by National Center for Advancing Translational Sciences (NCATS).
A selection: hits, their analogues and other compounds. The true share with any hit is near 2.6%.
Cruzain inh noDet: cruzain (T. cruzi) inhibition without detergent | actives 2.3% (n = 200,000) | P25779 | Potency, µM, most hits filed as inhibitors | purified cruzain, Z-FR-AMC fluorescence, no detergent; note: nearly all actives have a fitted effect of over 40% in size
Target sequence (P25779 123-467 limits assumed): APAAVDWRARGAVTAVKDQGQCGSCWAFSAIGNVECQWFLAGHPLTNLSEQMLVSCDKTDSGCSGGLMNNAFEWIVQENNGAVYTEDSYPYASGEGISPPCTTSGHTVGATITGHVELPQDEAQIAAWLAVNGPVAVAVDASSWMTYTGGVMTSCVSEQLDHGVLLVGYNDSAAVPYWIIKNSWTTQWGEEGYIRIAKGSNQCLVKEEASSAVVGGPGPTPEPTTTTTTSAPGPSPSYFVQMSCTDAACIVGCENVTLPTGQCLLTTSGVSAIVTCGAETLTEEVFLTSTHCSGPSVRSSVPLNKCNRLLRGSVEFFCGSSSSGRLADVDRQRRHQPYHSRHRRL
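Detergent-free condition (0.00005% Triton X-100) in acetate buffer pH 5.5 with DTT. 1.5 nM enzyme and compound were pre-mixed 15 min, then 2 uM Z-FR-AMC substrate added; reaction progress from fluorescence change between first and third reads (60 s).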
Cruzain inh Det: blocks cruzain activity in presence of Triton detergent | AID 1478 | actives 0.43% (n = 200,000) | Potency, µM, hits mostly inhibitors | P25779 | purified cruzain, Z-FR-AMC fluorescence, 0.01% Triton; note: nearly all actives have a fitted effect of over 40% in size
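15 min RT preincubation of 1.5 nM cruzain with compound, then 2 uM Z-FR-AMC added; kinetic AMC fluorescence, 60 s delta. Triton X-100 0.01%, pH 5.5.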
Large screens that a line does not name were inactive. Calls come from the whole dose curve; as a rule, active = well fitted curve in the direction sought with a large enough effect; inconclusive = small, poorly fitted or top-dose-only effect, or another doubt; inactive = no such curve, though single readings can be large; an effect the other way counts as inactive or inconclusive.

Cc1ccc[n+](CC(=O)c2cc3ccccc3oc2=O)c1	none
O=C(Nc1ccc(Cl)c(S(=O)(=O)Nc2ccccc2Cl)c1)c1cccs1	none
COc1ccc(N=c2oc3cc(O)ccc3cc2C(=O)NCC2CCCO2)cc1 (stereo not given)	none
CC1=CC(C)(C)Nc2ccc(OC(=O)CN3C(=O)c4cccc5cccc(c45)C3=O)cc21	Cruzain inh noDet 25µM
Cc1ccc(SCc2cc(=O)[nH]c(/N=C(\N)Nc3ccccc3Sc3ccccc3)n2)cc1	Cruzain inh noDet 13µM
CN(CC(=O)O/N=C(\N)c1ccccn1)S(=O)(=O)c1ccccc1	none
COc1cc2c(-c3ccccc3C)nc3c(c(C)nn3-c3ccccc3)c2cc1OC	none
Cc1[nH]c2ccccc2c1C1(O)C(=O)N(Cc2ccccc2Cl)c2ccccc21 (stereo not given)	Cruzain inh noDet inconclusive
COc1cccc(-n2c(SCC(=O)Nc3cccc(C)c3)nc3c([nH]c4ccccc43)c2=O)c1	Cruzain inh noDet 32µM
CC(C)CCC(C)N=Cc1c(O)n(Cc2ccccc2)c(=O)c2ccccc12 (stereo not given)	Cruzain inh noDet inconclusive
COc1ccc(-c2coc3cc4oc(=O)cc(-c5ccccc5)c4cc23)cc1F	Cruzain inh noDet 10µM
Cc1cc2oc(=O)cc(-c3ccccc3)c2c(C)c1-c1ccc(F)c(Cl)c1	Cruzain inh noDet 5.6µM
CC(c1ccccc1)C1CC(=O)N(C2CCCCC2)C1=O (stereo not given)	none
CC1=CC(C)(C)Nc2ccc(OC(=O)CN3C(=O)c4ccccc4C3=O)cc21	none
Cc1cc(C)cc(-n2c(SCC(=O)Nc3ccc4c(c3)OCO4)nc3c([nH]c4ccccc43)c2=O)c1	Cruzain inh noDet 6.3µM
Nc1cccc(Cl)c1	none
Cc1ccc(Cn2c(N)c(S(=O)(=O)c3cccs3)c3nc4ccccc4nc32)cc1	none
Fc1cccc(Cl)c1CNCCSc1nnnn1-c1ccccc1	Cruzain inh noDet 13µM
Cc1ccc(-c2nnn(CC(=O)N(c3ccccc3)C(C(=O)NC(C)(C)C)c3cccs3)n2)o1 (stereo not given)	Cruzain inh noDet 6.31µM
CCOc1cccc(-c2nnc3sc(-c4ccc(C)cc4)nn23)c1	Cruzain inh noDet inconclusive
COc1ccc2nc(NC(=O)c3cc(C)oc3C)sc2c1	none
O=C(CSc1nc(-c2ccc(F)cc2)cc(C(F)(F)F)n1)NCCc1ccccc1	none
COc1ccc(-c2nnc(SCC(=O)Nc3ncc(C(F)(F)F)cc3Cl)n2CC(C)C)cc1	Cruzain inh noDet inconclusive
CC(=O)C1(O)C(C)CC2C3CCC4CC(O)CCC4(C)C3=CCC21C (stereo not given)	none
COC(=O)c1c(NC(=O)CN2C(=O)c3ccccc3C2=O)sc(Cc2ccc3c(c2)OCO3)c1C	Cruzain inh noDet 10µM
C[C@@]1(C(NC(=O)c2ccccc2)c2ccc(-c3ccccc3)cc2)C[C@H]1C1CCCCC1 (stereo not given in full)	Cruzain inh noDet 10µM
CC1Cc2nc(SCC(=O)Nc3ccc4c(c3)OCO4)n(Cc3ccccc3)c(=O)c2S1 (stereo not given)	Cruzain inh noDet 32µM
CCOc1ccc(CCNC(=O)CCCn2nc(C)c3sc4ccccc4c3c2=O)cc1	Cruzain inh noDet inconclusive
O=C(CSc1ccccc1)Nc1nc2ccccc2[nH]1	none
Cc1ccc(-n2c(/C=C/c3cccc4ccccc34)nc3ccccc3c2=O)cc1	none
c1ccc(-c2csc(Nc3ccc4c(c3)OCCO4)n2)cc1	Cruzain inh noDet inconclusive
CCN1C(=O)c2ccccc2Sc2ccc(NC(C)=O)cc21	none
O=C(NCc1ccccc1)C(=O)Nc1c2c(nn1-c1ccccc1)CSC2	Cruzain inh noDet inconclusive
COc1ccc(-c2cc(=O)c3ccccc3o2)cc1OC	none
CCc1nc2ccccc2n(CC)c1=O	none
COc1ccc(CCNc2nc(SCc3ccc(Cl)cc3)nc3ccccc23)cc1OC	none
Cn1c(=O)[nH]c(=O)c2c1nc(N1CCN(c3cccc(Cl)c3)CC1)n2CCCc1ccccc1	Cruzain inh noDet 13µM
CCN(CC)c1ccc2cc(-c3nc(-c4ccc(OC)cc4)cs3)c(=O)oc2c1	Cruzain inh noDet 10µM
CCc1nnc(NC(=O)CCN(c2cc(C)cc(C)c2)S(=O)(=O)c2ccc(Cl)cc2)s1	none
CCOc1ccc(/C=C2\SC(=S)N(Nc3ccccc3)C2=O)cc1OC	Cruzain inh noDet inconclusive, Cruzain inh Det 6.3µM
CCS(=O)(=O)N1CCC(C(=O)NCc2ccccn2)CC1	none
Cc1cc(/C=N/NC(=O)c2cccs2)c(C)n1-c1ccccc1	Cruzain inh noDet inconclusive
Cc1c(N=Cc2cccs2)c(=O)n(-c2ccccc2)n1C	none
Cc1ccc(C)n1NC(=O)c1ccc(Cl)cc1	none
Cc1c(-c2ccccc2)n(-c2ccc(Cl)cc2)c2nc3c(c(=O)n(C)c(=O)n3C)n12	none
CCCCSc1nnc(-c2ccc(C)cc2)c2ccccc12	none
O=C(CSc1nnc2c3ccccc3c3ccccc3c2n1)Nc1ccccc1F	Cruzain inh noDet 7.9µM
O=c1[nH]cnc2c1ncn2C1CC(O)C(CO)O1 (stereo not given)	none
O=C(NCc1ccccc1Cl)c1cc2cccc3c2n1CCS3	Cruzain inh noDet inconclusive
O=C(Nc1cc(Cl)ccc1Cl)c1ccc(-c2ccccc2)cc1	none
O=[N+]([O-])c1ccc(N2CCCC2)cc1NC(c1ccccc1)c1ccccc1	Cruzain inh noDet 10µM
CCCOn1nnnc1-c1ccccc1	none
C=CCOc1c(CNc2ncn[nH]2)cccc1OC	none
Cc1cccc(C(=O)Nc2sc3c(c2C(=O)NCc2ccco2)CCCC3)c1	none
Nc1cccc(N)c1	Cruzain inh noDet inconclusive, Cruzain inh Det 11µM
CC1CCN(C(=O)N2c3ccccc3Sc3ccccc32)CC1	none
CCCc1sc(N)nc1-c1ccc(Cl)cc1	none
CN(C1CCS(=O)(=O)C1)S(=O)(=O)c1ccc(C2CCCCC2)cc1 (stereo not given)	none
CCn1c(SCC(=O)c2ccccc2)nnc1-c1ccoc1C	none
COc1ccc(N(Cc2ccccc2)S(=O)(=O)c2cccc(C(=O)NC3=NCCS3)c2)cc1	Cruzain inh noDet 25µM
Cc1cc2oc(=O)cc(-c3ccccc3)c2c(C)c1-c1cccc(N)c1	Cruzain inh noDet inconclusive
Cc1ccc(Cn2cc(S(=O)(=O)c3ccc(C(C)C)cc3)c(=O)c3cc4c(cc32)OCO4)cc1	Cruzain inh noDet 32µM
COc1ccc(-c2csc(-n3ncc(-c4cccs4)c3N)n2)cc1	Cruzain inh noDet 1.6µM
O=C(CSc1ccc(Cl)cc1)Nc1ccc(-c2nc3ccccc3[nH]2)cc1	Cruzain inh noDet 20µM, Cruzain inh Det inconclusive
COc1cc2nc(SCc3ccc(C(F)(F)F)cc3)n(Cc3cccs3)c(=N)c2cc1OC	Cruzain inh noDet inconclusive
